TROY signal inh: inhibitors of TROY-driven NF-kB signaling, primary screen, Q293 LMP1-TROYcd cells, NF-kB luciferase, uHTS; Q293 LMP1-TROYcd NF-kB luciferase reporter, 4 h; inhibition, % at 10 µM; actives 0.98% (n = 360,000);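 active = compounds whose plate-normalised and pattern-corrected inhibition of the luciferase reporter signal at the single screening dose is 50% or more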
LGR2 inh: inhibitors of bursicon-induced LGR2 CRE-luciferase signal, primary screen, cell-based, HEK293, CRE-luciferase reporter, bursicon stimulation; bursicon-stimulated, 4 h; inhibition, % at 9.99 µM; actives 0.35% (n = 380,000);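 active = drop in luminescence signal, shown as inhibition above about 50% in the replicate tests, limit read from the data, passing the limit was not always enough; inconclusive = probably only some replicates passing the limit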;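 note: agonist challenge used bursicon conditioned medium at about half maximal strength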
PAX8 inh HTS: inhibitors of PAX8-driven TPO luciferase reporter, primary screen, RMG-I cells, single concentration | AID 652154, 2013 | SteadyGlo, 24 h | actives 1.2% (n = 360,000) | inhibition, % at 12.6 µM;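 active = mean replicate inhibition at least 60% with every replicate also reaching 60%; inconclusive = only one of the two criteria is met; inactive = mean below 60% and not all replicates reaching 60%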;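 note: luciferase light reporting Pax8 driven TPO promoter activity; plate controls were median of neutral control wells for no effect and mitoxantrone controls for full effect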
TWEAK Fn14 block: inhibitors of TWEAK-Fn14 signaling, primary screen, luciferase reporter cells, uHTS; TWEAK-stimulated Fn14 reporter cells, luciferase luminescence, 8 h; inhibition, % at 10 µM; actives 2% (n = 360,000); AID 1159606, 2016; in the data active = inhibition above about 50%
EBV LMP1 NFkB: EBV LMP1-driven NF-kappaB luciferase reporter inhibitors, primary screen, cell-based, luminescence, single point; LMP1-induced NF-kappaB luciferase reporter cells; inhibition, % at 12.5 µM; actives 0.69% (n = 350,000); in the data active = inhibition above about 41%; inconclusive = no clear call, values can overlap the other calls;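 note: 0% = neutral control wells and 100% = reference inhibitor control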
EWS-Fli inh: EWS/Fli-driven NR0B1 reporter inhibitors, primary screen, A673 cells, NR0B1 luciferase, luminescence, MLPCN library; inhibition, % at 12.6 µM; actives 0.67% (n = 350,000); viability-normalised;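 active = mean inhibition of at least 50% after viability correction, with every replicate also passing that limit; inconclusive = mean reaches 50% but only one of two replicates passes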;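 note: firefly luciferase signal divided by Alamar Blue viability fluorescence both relative to DMSO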
The depositor's hits bear a star; ? = inconclusive; / = no result given. Most compounds without a hit are left out; they make up all but 3.2% or so of the library.

SMILES	TROY signal inh	LGR2 inh	PAX8 inh HTS	TWEAK Fn14 block	EBV LMP1 NFkB	EWS-Fli inh
C[C@@H]1CN([C@H](C)CO)C(=O)c2cccc(NC(=O)CCCCCC(=O)Nc3ccccc3N)c2O[C@@H]1CN(C)Cc1ccc(Oc2ccccc2)cc1	/	-30.9	30.5	/	/	16.1
O=C(Cn1[nH]c(=O)c2ccccc2c1=O)Nc1cccc(S(=O)(=O)N2CCCCCC2)c1	24.7	15.2	-15.6	50.7*	7.1	-6.8
O=C(Oc1cccc(C(=S)N2CCOCC2)c1)c1ccccc1	6.2	1.2	-2.3	82.1*	-6.1	/
O=C(C1CCC1)N1CC(=O)N2[C@@H](CO)[C@H](c3ccc(C#Cc4cccc(F)c4)cc3)[C@@H]2C1	/	7.9	-4.8	/	/	-4.3
CC(=O)c1cccc([N+](=O)[O-])c1	-3.5	6.1	/	-4.2	1.0	-0.8
O=C(/C=C/c1ccccc1F)c1cccc([N+](=O)[O-])c1	18.5	4.1	-16.9	-3.2	45.5*	/
O=C(C[C@H]1C[C@H]2c3cc(NC(=O)CC4CC4)ccc3O[C@H]2[C@H](CO)O1)NCc1cccnc1	/	-10.6	/	/	/	0.4
O=C(c1ccc(S(=O)(=O)Cc2ccccc2Cl)c([N+](=O)[O-])c1)N1CCN(c2ccccn2)CC1	37.6	48.7	52.6	68.8*	35.5	9.0
COc1ccc(-c2nc(-c3ccc(NC(=O)c4ccncc4)cc3)no2)cc1OC	66.6*	/	/	94.4*	27.2	/
COc1ccc(N2CC(C(=O)Nc3ccc4c(c3)OCCO4)CC2=O)cc1 (stereo not drawn)	-7.1	21.8	-14.7	42.1	7.3	8.0
CO[C@@H]1CN(C)C(=O)c2ccc(NC(=O)Nc3ccc(Cl)cc3)cc2OC[C@H](C)NC[C@@H]1C	/	12.3	/	/	/	9.0
Cc1ccc(S(=O)(=O)N(C)C[C@H]2Oc3ccc(NC(=O)Cc4ccccc4)cc3C(=O)N([C@H](C)CO)C[C@@H]2C)cc1	/	-8.9	83.9*	/	/	1.0
CC(C)[C@H](CO)Nc1nc(NCc2ccc(S(N)(=O)=O)cc2)c2ncn(C(C)C)c2n1	15.0	52.5*	68.7*	27.0	-26.2	12.2
CCCCN1C(=N)N([C@@H](CN2CCC[C@H]2CN2C(N)=NC[C@@H]2Cc2ccccc2)C(C)C)C[C@H]1Cc1ccccc1	-11.3	-3.9	63.4*	-9.4	-6.0	7.5
COc1ccc(/C=C2/CCC(CN3CCOCC3)C2=O)cc1 (stereo not drawn)	-17.6	-8.9	5.0	65.8*	86.4*	56.7*
Cc1ccc(CSc2nc(N)cc(=O)[nH]2)cc1	5.6	3.2	-16.5	-5.9	3.2	-6.4
CC(C)OCCCNC(=O)C1CCC(CNS(=O)(=O)c2ccc(Cl)cc2)CC1 (stereo not drawn)	0.8	0.9	16.1	4.1	-0.3	/
O=C(CC(c1ccc(F)cc1)c1ccco1)N1CCOCC1 (stereo not drawn)	10.3	6.6	/	-5.8	61.3*	/
C[C@H](CO)N1C[C@H](C)[C@@H](CN(C)C(=O)CN(C)C)Oc2cc(Br)ccc2S1(=O)=O	/	3.0	/	/	/	-10.7
C[C@H](CO)N1C[C@H](C)[C@@H](CN(C)Cc2ccc3cccnc3c2)OCc2cn(nn2)CCCC1=O	/	7.1	-4.3	/	/	0.6
Cc1cc(C)nc(OC(C(=O)O)C(OCCc2ccccc2)(c2ccc(F)cc2)c2ccc(F)cc2)n1 (stereo not drawn)	37.5	-2.0	28.4	38.3	3.6	22.8
COc1ccccc1N1CCN(C(=S)Nc2cccc(C)c2)CC1	61.4*	-16.5	12.3	62.6*	12.3	-4.7
O=C(C#Cc1ccccc1)Nc1cccc(F)c1	-1.0	-80.5	14.9	69.8*	-50.3	22.0
Cc1ccc(C(NC(=O)NC(C)c2ccccc2)C(Cl)(Cl)Cl)cc1F (stereo not drawn)	58.4*	?	/	55.3*	9.6	/
COc1ccc(Cl)c(Cn2c(NCc3ccco3)nc3c2c(=O)n(C)c(=O)n3C)c1	15.2	23.0	/	16.4	56.0*	/
SMILES	TROY signal inh	LGR2 inh	PAX8 inh HTS	TWEAK Fn14 block	EBV LMP1 NFkB	EWS-Fli inh
COc1ccc(C(=O)N2C=Cc3ccccc3C2C#N)cc1 (stereo not drawn)	5.1	0.2	-2.4	14.0	9.1	-0.7
COc1cc(CCC(=O)Nc2nnc(C)s2)cc(OC)c1OC	2.8	2.0	28.6	8.1	0.7	51.5*
O=C(N[C@H]1CC[C@H](CCn2cc(C3(O)CCCC3)nn2)O[C@H]1CO)C1CCOCC1	/	25.4	-3.4	/	/	6.4
Cc1ccc(-c2nc(NC(=O)c3nn(C)cc3[N+](=O)[O-])sc2C)cc1C	19.3	37.8	/	28.0	-27.5	35.6
COc1cc([N+](=O)[O-])ccc1-c1ccc(/C=N\n2cnnc2)o1	-10.7	3.6	9.2	-46.0	-9.5	5.1
O=C(C[C@@H]1CC[C@H]2[C@@H](COC[C@H](O)CN2S(=O)(=O)c2ccccc2)O1)Nc1ccc(-c2ccccc2)cc1	/	12.6	33.5	/	/	0.8
N#C[C@@H]1N[C@H](CO)[C@@H]1c1ccc(C#Cc2ccccc2F)cc1	/	-69.2	-174.0	/	/	-107.8
O=C(OCCN1C(=O)c2cccc3c(N4CCOCC4)ccc(c23)C1=O)c1ccc(Cl)cc1Cl	49.5	-7.5	8.2	90.3*	31.5	/
Cc1cc(CN(C)C(=O)c2cc(COc3ccc4ncccc4c3)on2)on1	0.8	11.9	91.2*	27.1	23.4	-0.5
Cc1nnnn1/C(=C\c1ccccc1)C(=O)OCC(=O)Nc1cccc(S(=O)(=O)N(C)C)c1	26.3	29.0	27.7	72.2*	-25.4	9.5
COc1ccccc1N1CCN(c2ncc(C(=O)N3CCN(c4cccc(Cl)c4)CC3)c3ccccc23)CC1	-5.6	38.7	-20.8	80.4*	31.9	13.7
CCCCCCNC(=O)CC(c1ccccc1)c1cc(Br)ccc1O (stereo not drawn)	55.4*	?	/	42.0	5.8	/
O=C(C1CCN(S(=O)(=O)c2cccc3nsnc23)CC1)N1CC=C(c2ccccc2)CC1	12.7	/	12.0	17.5	3.7	/
COc1ccc(-c2nc3ccccc3s2)cc1O	68.0*	/	74.2*	98.8*	37.3	/
Cc1cc(NC(=O)Nc2cccc([N+](=O)[O-])c2)no1	-20.7	3.3	-27.9	-7.2	-6.7	-3.8
O=C(C[C@H]1C=C[C@H](NC(=O)Cc2ccccn2)[C@H](CO)O1)NCCc1ccncc1	/	-4.2	-7.7	/	/	-3.4
CC(=O)NC(c1ccc(Cl)cc1Cl)c1ccc2cccnc2c1O (stereo not drawn)	28.5	43.5	83.3*	9.1	68.6*	46.6
C[C@@H]1CN([C@@H](C)CO)C(=O)c2cccc(NS(=O)(=O)c3cccs3)c2O[C@@H]1CN(C)S(C)(=O)=O	/	1.0	/	/	/	-1.0

Source: PubChem
